Assay outcomes as filed in PubChem BioAssay.
Wnt act: activators of Wnt/beta-catenin signaling. Wnt/beta-catenin reporter cell assay, activator, plate reader. activation, % at 9.35 µM. 1.2% of 300,000 active; in the data active = activation above about 30%, passing the limit was not always enough; inconclusive = no clear call, values can overlap the other calls
FXN GAA850 act: increases GAA850 frataxin promoter reporter activity | HEK293 lucGAA850 FXN promoter luciferase reporter, 24 h; percent of 10 µM SAHA response | activation, % at 6 µM | 0.56% of 360,000 active;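 active = activation above the average of all compounds screened plus 3 SD, cutoff fixed separately per campaign, cut at about 7.5% in these data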
MITF act: increases MITF-driven TRPM1 promoter luciferase signal | 0.75% of 300,000 active | AID 588334 | SK-MEL-5 TRPM1-promoter luciferase, 24 h; % of positive control, neutral wells = 0 | activation, % at 12.5 µM;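 active = mean activation of at least 80% with every replicate also reaching 80%; inconclusive = mean reaches 80% but some replicate falls short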
esBAF inh: blocks esBAF chromatin remodeling in mouse ES cells. Bmi1-luciferase knock-in reporter, 24 h; 100% = twice the neutral-well signal. reporter increase, % at 12.5 µM. 2% of 350,000 active; in the data active = activation above about 40%; inconclusive = no clear call, values can overlap the other calls;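 note: a rise in the Bmi1 reporter signal indicates esBAF inhibition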
A number is an active result; - = inactive; ? = inconclusive; . = not tested or not shown. Rows were chosen to be rich in hits. Some 2.8% of all compounds tested hit in one or more screens of this group.

SMILES | Wnt act | FXN GAA850 act | MITF act | esBAF inh
COc1cn(-c2ccccc2)nc1C(=O)Nc1ccccc1 | - | - | - | 60
O=C(Nc1ccc(OC(F)F)c(Cl)c1)c1cccc(OC(F)F)c1 | . | - | 88.0 | -
O=C(Nc1ccccc1)Nc1ccc(Br)c(Cl)c1 | - | - | - | 75.0
Cc1ccnc(N/C=C/C(=O)c2ccc(Br)cc2)c1 | 39 | - | - | -
Cc1cc(C)c2nc(N3CCN(C(=O)c4cccs4)CC3)sc2c1 | - | - | - | .
Cc1ccc(-c2c(C(=O)N3CCOCC3)oc(=O)c3ccccc23)cc1 | - | - | - | -
CC[n+]1c(/C=C/c2ccc(OC(C)=O)c(OC)c2)ccc2ccccc21 | - | - | 96.9 | 83.4
C[C@@H]1CN([C@@H](C)CO)C(=O)c2cc(C3=CCCC3)cnc2O[C@H]1CN(C)Cc1ccccc1C(=O)O | . | . | . | -
Cc1ccc(S(=O)(=O)N(C)C[C@H]2OCCCC[C@H](C)Oc3ccc(NC(=O)Nc4ccc5c(c4)OCO5)cc3C(=O)N([C@H](C)CO)C[C@H]2C)cc1 | . | . | . | 49.1
Brc1cccc2sc(N3CCN(c4ccccc4)CC3)nc12 | - | - | - | .
CC(=O)c1ccc(NCC2COc3ccccc3O2)c([N+](=O)[O-])c1 (stereo unspecified) | 76.0 | - | - | 72.3
O=[N+]([O-])c1ccc2nc(N3CCCC3)sc2c1 | - | - | ? | 79.0
CO[C@@H]1CN(C)C(=O)c2ccc(NC(=O)Nc3ccc4c(c3)OCO4)cc2OC[C@@H](C)NC[C@@H]1C | . | . | . | 87
CC(=O)NC(CC(=O)O)c1ccccc1 (stereo unspecified) | - | - | - | -
COc1ccc(C(=O)CSc2ccccc2C(=O)O)cc1 | 44 | - | - | .
CCOc1ccccc1-c1ccc2nccn2c1 | - | - | . | -
CNC(=O)/C(C#N)=C/c1ccc(-c2ccc(Cl)cc2)o1 | - | - | - | 80
CCCC#Cc1cnc2c(c1)C(=O)N([C@H](C)CO)C[C@H](C)[C@@H](CN(C)C(=O)c1cccc(F)c1)O2 | . | . | . | -
Cc1ccc(N(Cc2ccccc2)C(=O)c2cccc(S(=O)(=O)N3CC(C)OC(C)C3)c2)cc1 (stereo unspecified) | - | - | - | 64
CO[C@@H]1CN(C)C(=O)c2cc(NS(=O)(=O)c3cn(C)cn3)ccc2OC[C@@H](C)N(Cc2cccc(F)c2)C[C@H]1C | . | . | . | -
C[C@@H]1CN([C@@H](C)CO)C(=O)c2cccc(NC(=O)Nc3ccc(F)cc3)c2O[C@H]1CN(C)S(=O)(=O)c1cccs1 | . | . | . | -
O=C(Nc1ccc(Cl)cc1)Nc1ccc(Cl)c(Cl)c1 | - | . | . | .
O=C(O)c1ccc(N/N=C/c2ccc(-c3cc(Cl)ccc3Cl)o2)cc1 | - | - | - | .
COc1ccccc1-c1cnc2c(c1)C(=O)N([C@@H](C)CO)C[C@H](C)[C@H](CN(C)Cc1ccncc1)O2 | . | . | . | -
C[C@H](O)C#Cc1ccc([C@H]2[C@H]3CN(C(=O)Nc4ccccc4)CCCCN3[C@H]2CO)cc1 | . | . | . | -
SMILES | Wnt act | FXN GAA850 act | MITF act | esBAF inh
CCOc1ccc(-c2c(=O)n(O)c3ccccc3[n+]2[O-])cc1 | 56 | - | - | ?
COc1ccc(-c2coc3cc(OC)ccc3c2=O)cc1 | - | - | - | -
COc1ccccc1CNC(=O)C[C@H]1C[C@@H]2c3cc(NC(=O)c4ccc5c(c4)OCO5)ccc3O[C@@H]2[C@@H](CO)O1 | . | . | . | -
CCC(C)Sc1nnc(NC(=O)c2ccco2)s1 (stereo unspecified) | - | - | . | 50.4
O=C(Nc1ccc2oc(-c3ccccc3)nc2c1)c1ccncc1 | . | - | - | 54
Cc1nc2cc(-c3cccc(F)c3)nn2c(N2CCN(C(=O)c3ccco3)CC2)c1C | . | - | - | 42.8
Cn1cnc(S(=O)(=O)N[C@@H]2CC[C@H](CC(=O)Nc3ccc(-c4ccccc4)cc3)O[C@H]2CO)c1 | . | . | . | -
C[C@H]1CN([C@@H](C)CO)C(=O)Cc2cc(NC(=O)Nc3ccc4c(c3)OCO4)ccc2O[C@H]1CN(C)C(=O)Nc1ccccc1 | . | . | . | -
CNc1ccccc1C(=O)OCC(=O)c1ccccc1 | . | - | - | 58.6
Cc1cccc(S(=O)(=O)N[C@@H]2CC[C@@H](CCNC(=O)CCN3CCCCC3)O[C@H]2CO)c1 | . | . | . | -
Cc1ccc(-c2noc(-c3cc4ccccc4oc3=O)n2)cc1 | . | - | - | -
O=C1/C(=C/Nc2cccc([N+](=O)[O-])c2)CCc2ccccc21 | 90 | - | - | .
C[C@@H]1CN([C@H](C)CO)C(=O)c2cc(NC(=O)c3ccccc3)ccc2O[C@@H](C)CCCCO[C@@H]1CN(C)C(=O)Cc1ccccc1 | . | . | . | -
CCCC(=O)c1ccc(N2CCC(C)CC2)c(F)c1 | 52 | - | - | .
COc1ccc(NC(=O)c2cccc(OC(F)F)c2)cc1Cl | . | - | - | 57.3
